Screens from PubChem.
Compounds with a hit are over-represented: about 2.3% of the library has one in this group of screens.
GSTO1 counter: counter-screen for RBBP9 inhibitors: inhibitors of human GSTO1. P78417. recombinant GSTO1, activity-based probe fluorescence polarization. inhibition, % at 5.96 µM. 1.1% of 300,000 active;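 active = inhibition above the campaign mean inhibition plus 3 SD, cut at about 35% in these data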
Target sequence (P78417 whole entry, looked up): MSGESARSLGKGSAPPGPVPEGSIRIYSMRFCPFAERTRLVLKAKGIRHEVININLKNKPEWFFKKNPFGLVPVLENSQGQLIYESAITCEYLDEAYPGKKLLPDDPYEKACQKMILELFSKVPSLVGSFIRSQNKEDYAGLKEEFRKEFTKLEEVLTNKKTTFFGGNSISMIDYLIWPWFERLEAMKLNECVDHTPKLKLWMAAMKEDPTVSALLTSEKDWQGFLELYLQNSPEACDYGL
pPAFAH FP inh: inhibitors of human plasma PAF acetylhydrolase (pPAFAH); recombinant pPAFAH, FP-rhodamine probe fluorescence polarization; inhibition, % at 3.39 µM; 1.5% of 330,000 active; Q13093;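 active = inhibition above the mean inhibition across the screen plus 3 SD, cut at about 25% in these data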;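 also: inhibitors block binding of the rhodamine activity-based probe so polarization drops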
PME-1 inh: PME-1 (human) inhibition | Q9Y570 | recombinant PME-1, FP-Rh probe fluorescence polarization | inhibition, % at 5.9 µM | 0.53% of 320,000 active;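 active = inhibition above the campaign mean of all compounds plus 3 SD, cut at about 26% in these data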;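 also: competitive labeling of PME-1 active site by serine hydrolase directed probe; inhibitors block probe labeling so polarization falls and inhibition rises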
Target sequence (Q9Y570 whole entry, looked up): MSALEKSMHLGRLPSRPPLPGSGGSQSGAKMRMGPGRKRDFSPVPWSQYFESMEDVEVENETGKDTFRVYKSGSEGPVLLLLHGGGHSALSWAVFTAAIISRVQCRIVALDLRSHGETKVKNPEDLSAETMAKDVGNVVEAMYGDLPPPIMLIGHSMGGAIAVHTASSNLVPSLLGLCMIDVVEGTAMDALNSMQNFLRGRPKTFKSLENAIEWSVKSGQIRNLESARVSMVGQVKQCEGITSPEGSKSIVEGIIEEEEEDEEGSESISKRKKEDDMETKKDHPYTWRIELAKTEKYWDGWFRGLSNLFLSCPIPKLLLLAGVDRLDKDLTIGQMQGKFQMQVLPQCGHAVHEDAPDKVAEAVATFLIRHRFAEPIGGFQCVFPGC
PAD4 FP inh: PAD4 (human) enzyme inhibition; recombinant PAD4, RCA probe fluorescence polarization; inhibition, % at 6.36 µM; Q9UM07; 0.41% of 330,000 active;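 active = percent inhibition above a cutoff equal to the mean of all tested compounds plus 3 SD, cut at about 15% in these data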
Fam108B inh: Fam108B inhibition, counter-screen for RBBP9 inhibitors. recombinant Fam108B, FP-Rh probe fluorescence polarization. 0.33% of 300,000 active. inhibition, % at 9.51 µM;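 active = inhibition above the screen mean inhibition plus 3 SD, computed separately per campaign, cut at about 18% in these data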;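 also: inhibitors lower polarization as less probe binds the enzyme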
GSTO1 inh conf: confirmation of human GSTO1 inhibitors | shares compounds with GSTO1 counter | recombinant GSTO1, probe fluorescence polarization | inhibition, % at 5.96 µM | 54% of 2,400 active | AID 2176;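 active = inhibition above the primary screen's cutoff, its mean inhibition plus 3 SD, cut at about 35% in these data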;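 also: loss of polarization as inhibitors block binding of rhodamine sulfonate ester activity probe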
GSTO1 recomb ABPP: GSTO1 (human) inhibition by gel ABPP; shares compounds with GSTO1 counter; recombinant GSTO1, gel ABPP SE-Rh probe fluorescence; inhibition, % at 1 µM; 30% of 130 active; AID 463110;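 active = inhibition of the enzyme GSTO1 above about 75%, limit read from the data; inactive = inhibition below that limit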
Each line names hits and unclear results; the compound was inactive in the other large screens (follow-up assays come after a bar, where shown); ! = a repeat was not active.

CC(=O)Nc1ccc(S(=O)(=O)NC2=C(N3CCN(C)CC3)C(=O)c3ccccc3C2=O)cc1	GSTO1 counter 42.8 | GSTO1 inh conf 37.9
Cn1c(=O)c2c(ncn2CC(=O)N/N=C/C=C\c2ccccc2[N+](=O)[O-])n(C)c1=O	none
O=C(NCc1ccc(F)cc1)c1cccc(S(=O)(=O)N2CCOCC2)c1	none (no result: GSTO1 counter, Fam108B inh)
CCCCC[n+]1ccn(C2=C([O-])c3ccccc3C(=O)/C2=N\S(=O)(=O)c2ccccc2)c1	GSTO1 counter 74.7 | GSTO1 inh conf 58.7
C=CCN1C(=O)C(=O)N(CC(=O)NCC(=O)Nc2ccc(F)c(F)c2F)C1=O	none (no result: GSTO1 counter, PME-1 inh, Fam108B inh)
Cc1ccc(C(=O)N/C(=C\c2cccs2)C(=O)N2CCOCC2)cc1C	none
N#CC1=C(N)Oc2cc(O)c(C=Nc3ccccc3)cc2C1c1ccccc1 (stereo unspecified)	none
CCn1c(SCc2ccccc2)nc2cc(S(N)(=O)=O)ccc21	none
COc1ccc(CCNC(=O)C2CCCN(c3ncccn3)C2)cc1 (stereo unspecified)	none
Clc1ss/c(=N\c2ccccn2)c1Cl	GSTO1 counter 61.4 | GSTO1 inh conf 44.6
CCN(Cc1ccc2c(c1)OCO2)C(=O)CSc1ncnc2sccc12	none (no result: GSTO1 counter, Fam108B inh)
Cc1ccc(-c2csc3nc4cc(C(=O)NC5CCC(O)CC5)ccc4c(=O)n23)cc1 (stereo unspecified)	GSTO1 counter 38.9 | GSTO1 inh conf inactive
CN1CCc2cccc3c2[C@H]1Cc1ccc(O)c(O)c1-3	GSTO1 counter 88.6, pPAFAH FP inh 25.4! | GSTO1 inh conf inactive
CCOC(=O)Cc1csc(NC(=O)CSc2cc(Cl)ccc2Cl)n1	none
CCOC(=O)NC1(NCC(C)C)Oc2ccccc2O1	GSTO1 counter 47.9 | GSTO1 inh conf inactive
CC(=O)C1=C(c2ccc(Br)cc2)C(=O)c2ccccc2C1=O	GSTO1 counter 38.6 | GSTO1 inh conf inactive
COC(=O)CCC(=O)OC1(C)C(=O)C=C2C=C(C3CC3)N(c3ccc(CO)cc3)C=C2C1=O (stereo unspecified)	none
CCOC(=O)NC1(NCc2ccccc2)Oc2ccccc2O1	GSTO1 counter 60.7, pPAFAH FP inh 29.7 | GSTO1 inh conf inactive
O=C(NCc1ccco1)c1cc(-c2cccnc2)nc2ccccc12	GSTO1 counter 37.9 | GSTO1 inh conf inactive
CC(C)c1cc2c(c(O)c1O)[C@@]13CCCC(C)(C)C1CC2OC3=O (stereo partly specified)	GSTO1 counter 40.6, pPAFAH FP inh 30.1 | GSTO1 inh conf inactive
CSc1ncccc1C(=O)OCC(=O)N1CCc2ccccc21	none (no result: GSTO1 counter, PME-1 inh, Fam108B inh)
Cc1cc(C(=O)NNC(=S)NC(=O)/C=C/c2ccccc2Cl)n[nH]1	GSTO1 counter 57.9 | GSTO1 inh conf inactive
CCN1CCN(C2=C(NS(=O)(=O)c3ccc(NC(C)=O)cc3)C(=O)c3ccccc3C2=O)CC1	GSTO1 counter 50.4 | GSTO1 inh conf inactive
COC1(OC)N=C(N)C2(C#N)C(c3cccc(Oc4ccccc4)c3)C12C#N (stereo unspecified)	GSTO1 counter 64.7 | GSTO1 inh conf inactive
CN(c1ccccc1)S(=O)(=O)c1cccc(NC(=O)CSc2ncc(C(F)(F)F)cc2Cl)c1	none
CCn1c(=O)cc(SCC(=O)N(C)Cc2ccccc2)c2ccccc21	none
OCCNC(=S)c1ccccc1	none
CCCC[n+]1ccn(C2=C([O-])c3ccccc3C(=O)/C2=N\S(=O)(=O)c2ccccc2)c1	GSTO1 counter 67.9 | GSTO1 inh conf 65.8
CC(C)c1nc(SCC(=O)NCC2CCCO2)c2c(=O)n(C)c(=O)n(C)c2n1 (stereo unspecified)	none
CC(C)(C)NC(=O)CN1CCN(C(=O)CCl)CC1	GSTO1 counter 81.7 | GSTO1 inh conf 96.1 | GSTO1 recomb ABPP inactive
CCOc1ccc(NC(=O)C(c2ccccn2)N(C(=O)CCl)c2ccc(OCC)cc2)cc1 (stereo unspecified)	GSTO1 counter 43.0 | GSTO1 inh conf inactive
O=C(Cn1cc[n+](CC(=O)c2ccccc2)c1)c1ccccc1	none
COc1cc(NS(=O)(=O)c2c(C(=O)N3CCOCC3)c(C)n(C)c2C)cc(OC)c1OC	none
Oc1ccc2ccccc2c1N=Nc1ccc(F)cc1	none
Cc1ccc(C)c(Cn2nnc3c(=O)[nH]c(C4CCN(S(=O)(=O)c5ccc(S(=O)(=O)N(C)C)cc5)CC4)nc32)c1	none
Cc1nnc(SCC(=O)c2cc(C)n(-c3c(C)n(C)n(-c4ccccc4)c3=O)c2C)s1	GSTO1 counter 37.8 | GSTO1 inh conf inactive
Cc1noc(C)c1COC(=O)C(c1ccccc1)c1ccccc1	none
Cc1ccc(NC(=O)CN(C)C(=O)COC(=O)CCS(=O)(=O)c2ccc(C)cc2)cc1	none
O=C(CSc1nnc(-c2ccco2)o1)c1ccc(F)c(F)c1	GSTO1 counter 37.5 | GSTO1 inh conf inactive
CC(C)[n+]1ccn(C2=C([O-])c3ccccc3C(=O)/C2=N\S(=O)(=O)c2ccccc2)c1	GSTO1 counter 61.0 | GSTO1 inh conf 56.6
Cc1cc(OCC(=O)OCC(=O)Nc2cc(C(F)(F)F)ccc2N2CCOCC2)ccc1Cl	none
COc1c(-c2ccc(O)c(O)c2)oc2cc(O)cc(O)c2c1=O	GSTO1 counter 40.5 | GSTO1 inh conf inactive
COC(=O)CCC(=O)OC1(C)C(=O)C=C2C=C(C3CC3)N(Cc3ccco3)C=C2C1=O (stereo unspecified)	GSTO1 counter 37.9 | GSTO1 inh conf inactive
COc1ccccc1CNC(=O)CCCC(=O)n1ncc2cc(C)ccc21	none
CN(C(=O)COC(=O)c1ccc(F)c(S(=O)(=O)N2CCOCC2)c1)C1CCS(=O)(=O)C1 (stereo unspecified)	none
COc1ccc(CNC(=O)COc2ccc(S(=O)(=O)N3CCOCC3)cc2)cc1	none
CCOC(=O)N1CCN(C(=O)CCl)CC1	GSTO1 counter 77.2 | GSTO1 inh conf 91.9
CCCCC[n+]1ccn(C2=C([O-])c3ccccc3C(=O)/C2=N\S(=O)(=O)c2ccc(Br)cc2)c1	GSTO1 counter 47.3 | GSTO1 inh conf inactive
CCC(=O)N(C1=C(NC)C(=O)c2ccccc2C1=O)C(C)C	GSTO1 counter 50.2 | GSTO1 inh conf inactive
CCCCn1c(=O)[nH]c2nc3cc(NC(C)=O)ccc3nc2c1=O	none
O=C1COc2ccc(C(=O)NCc3ccc4c(c3)OCO4)cc2N1	GSTO1 counter 43.3 | GSTO1 inh conf inactive
CCOC(=O)NC1(NC2CCCCC2)Oc2ccccc2O1	GSTO1 counter 51.7, pPAFAH FP inh 31.6 | GSTO1 inh conf inactive
CC(C)CN(C(=O)COC(=O)CSc1ccccc1)c1c(N)n(Cc2ccccc2)c(=O)[nH]c1=O	none
COC(=O)CCC(=O)OC1(C)C(=O)C=C2C=C(C3CC3)N(c3cccc(C#N)c3)C=C2C1=O (stereo unspecified)	GSTO1 counter 58.0 | GSTO1 inh conf inactive
